Here are results for 52 molecules from ChEMBL document CHEMBL4513216, “Probing the Open Global Health Chemical Diversity Library for Multistage-Active Starting Points for Next-Generation Antimalarials” (ACS Infect Dis, 2020).

Out of some 69,000 compounds screened, about 8,600 (12%) showed an effect of 50% or more. For the sample, strong results were picked, then their nearest neighbours and some compounds at random.

The subject of the assay is Plasmodium berghei. Nature of the assay: Screen against P. berghei liver stage (PbLuc), transformed with Luciferase, at 10uM. In kind it is functional, HepG2. The conditions noted are these: tested at 10 uM.
Regarding `CCc1nnc(CN2CCOC(Cn3cccn3)C2)o1` (configuration not stated), the INHIBITION was -5.25%.

With `COCCC(=O)N1C[C@@H]2CC[C@H]1CN(C1Cc3ccccc3C1)C2`, the INHIBITION is reported as -20.6%.

As for `CC(C)(C)c1n[nH]c(C2CN(C(=O)c3csnn3)CCO2)n1` (configuration not stated), the INHIBITION is recorded as 11.1%.

With `CCOCC(=O)NC1(c2cccc(Cl)c2)CC1`, the INHIBITION was 57.3%.

As to `CN(Cc1cnccn1)C(=O)[C@@]12CNC[C@@H]1CN(Cc1ccccc1)C2`, the INHIBITION is reported as -22.3%.

Turning to `Cn1nc(CNC(=O)C2CC2)cc1C1CC1`, the INHIBITION is reported as -62.4%.

In the case of `CC(=O)N1CCC(c2n[nH]cc2-c2ccnc(N)c2)C1` (configuration not stated), the INHIBITION worked out at 37.5%.

In the case of `O=C1CC(N(C(=O)CCc2c[nH]c3ccccc23)C2CC2)C(=O)N1` (configuration not stated), the INHIBITION amounted to 41.8%.

For the molecule `Cc1ccc(NC(=O)c2cnc(N3CCN(C)CC3)nc2C)cc1C`, the INHIBITION is 43.8%.

Take `CCn1ncc(CN2CCC(c3ncc(Cl)cc3S(C)(=O)=O)CC2)c1C`: the INHIBITION is listed as 20.57%.

Take `CNC(=O)C1(CCCc2ccccn2)CN(Cc2coc(C)n2)C1`: the INHIBITION is given as 14.6%.

For `CCn1c(CN(C)C(=O)c2ccc(O)nc2)nc2ccccc21`, the INHIBITION came to -82.4%.

With `CN(Cc1cccnc1)C(CO)c1cccc(Br)c1` (configuration not stated), the INHIBITION worked out at 85.2%.

Take `O=C(NCCc1nncn1C1CC1)c1cnn(Cc2ccccc2)c1`: the INHIBITION was 4.13%.

Take `CC(C)=CCN1CCN(C(=O)c2cc(C(C)C)no2)[C@H]2CS(=O)(=O)C[C@H]21`: the INHIBITION was found to be -7.25%.

Regarding `CCc1noc(CN2CCN(C(=O)N(C)C)CC2)n1`, the INHIBITION is -27.3%.

On to `Clc1ccc(-n2cnnc2CCCN2CCOCC2)cc1`, for which the INHIBITION was found to be 15.6%.

On to `CCc1cc(C(F)(F)F)c2c(C3CCN(C(=O)COC)CC3)noc2n1`, for which the INHIBITION amounted to 52%.

As to `Cc1ccc2c(c1)C1(CCNCC1)CC2NCCO` (configuration not stated), the INHIBITION came out at 55.7%.

As for `NC(=O)C1CCN(C(=O)CCn2ccc3ccc(F)cc32)CC1`, the INHIBITION is 33%.

For the molecule `OCC1CCCCN1Cc1cc(O)c2cccc(F)c2n1` (configuration not stated), the INHIBITION worked out at 27.6%.

On to `CN(CCc1ccccn1)C(=O)c1cccs1`, for which the INHIBITION was determined as 50.8%.

As for `CCNC(=O)c1ccc2ccc(N(CC)CC)n2c1`, the INHIBITION was 55.6%.

In the case of `CC(C)CNc1cc(-c2c[nH]nc2C2CCN(C(=O)C3CC3)C2)ccn1` (configuration not stated), the INHIBITION is reported as 86%.

Regarding `NC(=O)c1cnn2c(C3CCN(CCO)CC3)ccnc12`, the INHIBITION came to 14.55%.

Take `Cc1nc(CCCNC(=O)C2CC(=O)N(C3CC3)C2)sc1C` (configuration not stated): the INHIBITION was 56.8%.

On to `CCNC(=O)CN1CCN(Cc2nc3c(F)cccc3n2CC)CC1`, for which the INHIBITION is 30.85%.

Turning to `Cc1noc(C)c1CNC(=O)N(C)C1CCN(c2ccccc2)C1=O` (configuration not stated), the INHIBITION is recorded as 31.2%.

Consider `Cc1nc(CN(C)CC2CCCN(CCc3ccc(Cl)cc3)C2)no1` (configuration not stated), for which the INHIBITION was found to be 40.8%.

For `CN1CCC(N2CCC(CN(Cc3ccncc3)C3CCC3)CC2)CC1`, the INHIBITION is recorded as 53.8%.

Regarding `CN(C(=O)CCN1CCCC1=O)c1cc(C#N)c2ccccc2n1`, the INHIBITION is 31.2%.

As to `Fc1cnc(N2C[C@@H](OCC3CCOCC3)[C@H]3OCCC[C@H]32)nc1`, the INHIBITION is listed as 44.4%.

In the case of `CNc1cc(C)nc(C2CN(Cc3ccc(Cl)cn3)CCO2)c1` (configuration not stated), the INHIBITION was -35.8%.

Turning to `Cc1cc(C[C@@H]2CCC[C@H]2NCc2ccccc2F)on1`, the INHIBITION turned out to be 75.3%.

`Cc1nnc2ccc(N3CCC4(CCOC4)C3)nn12` (configuration not stated): the INHIBITION was 9%.

Turning to `COCCN1C(=O)CCC12CCN(C(=O)CNC(C)=O)CC2`, the INHIBITION is -49.2%.

Take `CCCc1n[nH]c(C2CN(C(=O)CCCn3ccnc3)CCO2)n1` (configuration not stated): the INHIBITION stood at -18.9%.

For `CN(C)C(=O)c1n[nH]c2c1CCN(Cc1nccs1)C2`, the INHIBITION stood at -53.6%.

With `CCc1nc2n(n1)CC(NCc1noc(-c3ccc(C)cc3)n1)CC2` (configuration not stated), the INHIBITION was determined as 31.9%.

In the case of `Cc1nn(C)cc1CN(C)C(=O)c1cnccn1`, the INHIBITION was determined as 8.7%.

For `CC(=O)N(Cc1noc(C)n1)C1CCN(Cc2ncc(C(C)C)o2)C1` (configuration not stated), the INHIBITION is reported as 11.6%.

On to `O=C(c1cc[nH]n1)N1CCc2ccc(S(=O)(=O)N3CCOCC3)cc2C1`, for which the INHIBITION was 26.5%.

Regarding `O=C1OCCN1CCN1CCCN(Cc2ccccc2F)CC1`, the INHIBITION was 15.1%.

As to `CN(C)C(=O)COCC1CN(S(C)(=O)=O)Cc2ncn(C)c21` (configuration not stated), the INHIBITION came to 38.2%.

Take `CCc1cc(C(=O)N2CCCC(Cc3ccc(NC)nn3)C2)on1` (configuration not stated): the INHIBITION turned out to be 60.4%.

In the case of `COc1ncccc1CN1CCc2[nH]nc(C(=O)N3CCCC3C)c2C1` (configuration not stated), the INHIBITION is given as -12.2%.

Regarding `CCc1ccc(O)c(C(=O)N2CCN(CC(=O)N(C)C)CC2)c1`, the INHIBITION was found to be 47.7%.

Consider `Clc1ccc(-c2cnc(CNC3CCc4ncnn4C3)o2)cc1` (configuration not stated), for which the INHIBITION was 39.6%.

For the molecule `COC(=O)c1ccc(N2CCC(c3ccccc3)CC2)nn1`, the INHIBITION turned out to be -18.5%.

With `CCN1CC[C@@]2(C(=O)N(C)C)CCN(C(=O)Cc3ccccc3)CC[C@@H]12`, the INHIBITION came out at 11.2%.

Turning to `CC(C)=CCN1CCN(CCCOc2ccccc2)[C@H]2CS(=O)(=O)C[C@H]21`, the INHIBITION is on record as -25.7%.

As to `O=S(=O)(c1c(N2CCCC2)ccc2nonc12)N1CCCC1`, the INHIBITION amounted to 17.7%.
